Among the test systems are SR leukemia; RPMI-8226 leukemia; OVCAR-5 ovarian; OVCAR-4 ovarian; SK-OV-3 ovarian; IGROV1 ovarian; OVCAR-3 ovarian; HS 578T breast; T-47D breast; BT-549 breast; MDA-MB-435 melanoma; SW-620 colon; MCF7 breast; HCT-116 colon; HCC-2998 colon; KM12 colon; NCI/ADR-RES ovarian; OVCAR-8 ovarian.
Holding throughout (assay): NCI-60 one-dose screen, 48 h (100 = growth as untreated, 0 = no growth, -100 = all killed)
Details in all cases: 10 µM unless noted

About 83,000 compounds went through this panel and 20% of them were active in at least one assay; those are over-represented in the sample as a whole.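 Treatment: one concentration, 48 hours, 96-well format. Scoring: percent growth, with anything below 10 considered active.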 Values without a mark were called inactive. Activity calls are given as the source filed them.

For `CCOC(=O)c1c(NC(=O)c2ccccc2)sc2c3c(ccc12)OCN(C)C3`, the growth with SR leukemia was -39.6% (active); in the assay with RPMI-8226 leukemia, -46.2% (active); in the assay with OVCAR-5 ovarian, -0.612% (active); with OVCAR-4 ovarian, 61.8%; in the assay with SK-OV-3 ovarian, 88.5%; with IGROV1 ovarian, 18.6%. In addition, the growth was 52.1% with OVCAR-3 ovarian; 57.9% in the assay on HS 578T breast; -10.1% (active) with T-47D breast; 62.2% with BT-549 breast; -88.5% (active) in the assay with MDA-MB-435 melanoma; -42.3% (active) with SW-620 colon. For the same molecule, the growth with MCF7 breast is -50.6% (active); with HCT-116 colon, -20.9% (active); in the assay with HCC-2998 colon it was -85% (active); in the assay on KM12 colon, 8.58% (active).
Take `CN1CCN(Cc2ccc(NC(=O)c3cncc(C#Cc4cnc(N)cc4C#N)c3)cc2C(F)(F)F)CC1`: the growth in the assay with SR leukemia was 1.8% (active); in the assay with RPMI-8226 leukemia, 12.7%; with OVCAR-5 ovarian, 15.8%; in the assay on OVCAR-4 ovarian, 23.2%; in the assay on IGROV1 ovarian it was 1.46% (active); in the assay on OVCAR-3 ovarian, 28.4%. The growth is -8.07% (active) with HS 578T breast; 66.3% in the assay with NCI/ADR-RES ovarian; 24.7% in the assay with T-47D breast; 37.5% in the assay on BT-549 breast; 2.03% (active) in the assay with MDA-MB-435 melanoma; -2.02% (active) in the assay with SW-620 colon. The growth was 18.7% in the assay with MCF7 breast, 1.47% (active) with HCT-116 colon, 22.5% in the assay with HCC-2998 colon and 5.45% (active) with KM12 colon.
As for `O=C(NCCN1CCOCC1)OCc1ccc2c(Cl)cc(Cl)c(O)c2n1`, the growth is 68.4% with SR leukemia; 56.2% with RPMI-8226 leukemia; 106% with OVCAR-5 ovarian; 49.4% in the assay with OVCAR-4 ovarian; 91.8% with SK-OV-3 ovarian; 57.8% in the assay on IGROV1 ovarian. Further, the growth with OVCAR-3 ovarian was 62.1%; with HS 578T breast it was 83.1%; in the assay on NCI/ADR-RES ovarian it was 5.25% (active); in the assay on BT-549 breast it was 83%; with MDA-MB-435 melanoma it was 65.8%; with SW-620 colon, 87.6%. Besides, the growth is 51% in the assay on MCF7 breast, 39.1% with HCT-116 colon, 83.5% in the assay with HCC-2998 colon and 53.2% in the assay with KM12 colon.
Take `CCCCCc1ccc(S(=O)(=O)Nc2cc(-c3csc(NC(C)=O)n3)ccc2N2CCN(C)CC2)cc1`: the growth with SR leukemia was 14.1%; in the assay on RPMI-8226 leukemia, -28.7% (active); in the assay on OVCAR-8 ovarian, 70.1%; in the assay on OVCAR-5 ovarian, 85.3%; in the assay with SK-OV-3 ovarian it was 92.6%; in the assay on IGROV1 ovarian, 62.1%. The growth with OVCAR-3 ovarian was 75.6%; in the assay with HS 578T breast, 67.3%; in the assay with NCI/ADR-RES ovarian, 61.2%; in the assay on T-47D breast, 58.8%; in the assay with BT-549 breast, 63.9%; in the assay with MDA-MB-435 melanoma, -45.4% (active). For the same molecule, the growth was -25.9% (active) with SW-620 colon; 9.36% (active) with MCF7 breast; 3.98% (active) in the assay with HCT-116 colon; -26.9% (active) with HCC-2998 colon; 74.1% in the assay with KM12 colon.
In the case of `Cc1c2cnccc2c(C)c2c1c1cc(CO)ccc1n2C`, the growth in the assay with SR leukemia was 8.41% (active); with RPMI-8226 leukemia, -20.5% (active); in the assay with OVCAR-5 ovarian, -27.5% (active); with OVCAR-4 ovarian, -56.2% (active); in the assay with IGROV1 ovarian, -36.4% (active); with OVCAR-3 ovarian, -33.7% (active). The growth is -13.1% (active) with HS 578T breast; -24.6% (active) in the assay with NCI/ADR-RES ovarian; -21.2% (active) in the assay on T-47D breast; -61.6% (active) in the assay with BT-549 breast; -81.2% (active) in the assay on MDA-MB-435 melanoma; 2.39% (active) in the assay with SW-620 colon. For the same molecule, the growth was -13.9% (active) in the assay with MCF7 breast, -7.64% (active) in the assay with HCT-116 colon, -65.4% (active) with HCC-2998 colon and 1.94% (active) in the assay on KM12 colon.
Turning to `C[N+]1=C(/C=C/c2ccccc2Cl)C(C)(C)c2ccccc21`, the growth was 18.2% in the assay with SR leukemia; 66.9% in the assay with RPMI-8226 leukemia; 100% in the assay with OVCAR-5 ovarian; 96.1% in the assay on OVCAR-4 ovarian; 94.3% with SK-OV-3 ovarian; 90.6% in the assay on IGROV1 ovarian. Further, the growth in the assay on OVCAR-3 ovarian was 78.3%; in the assay on HS 578T breast, 102%; in the assay on NCI/ADR-RES ovarian it was 101%; in the assay on T-47D breast, 86.4%; in the assay with BT-549 breast, 109%; in the assay on MDA-MB-435 melanoma it was 100%. Besides, the growth with SW-620 colon was 92.4%; with MCF7 breast, 94.7%; in the assay with HCT-116 colon, 90.8%; with HCC-2998 colon, 103%; with KM12 colon, 96.6%.
Regarding `Cn1cc(-c2nonc2-c2c[nH]c3ccccc23)c2cc(Br)ccc21`, the growth in the assay with SR leukemia is 15.3%; in the assay on RPMI-8226 leukemia, 40.6%; in the assay with OVCAR-5 ovarian it was 49%; in the assay with OVCAR-4 ovarian, 49.6%; in the assay with SK-OV-3 ovarian, 49.8%; in the assay with IGROV1 ovarian, 43%. In addition, the growth is 33.5% in the assay on OVCAR-3 ovarian; 59.1% in the assay on HS 578T breast; 29.3% in the assay on NCI/ADR-RES ovarian; 47.1% with BT-549 breast; 2.49% (active) with MDA-MB-435 melanoma; 23.9% in the assay with SW-620 colon. Besides, the growth with MCF7 breast is 19.6%; with HCT-116 colon, 25.6%; in the assay on HCC-2998 colon it was 43.4%; in the assay with KM12 colon it was 17.7%.
Take `COc1cc(-c2cc(-c3ccc(Nc4nc(Nc5ccc(Cl)cc5)nc(Nc5ccc(Cl)cc5)n4)cc3)no2)cc(OC)c1OC`: the growth was 15.7% with SR leukemia; 7.63% (active) with RPMI-8226 leukemia; 77.8% with OVCAR-5 ovarian; 78.8% with OVCAR-4 ovarian; 90.7% in the assay with SK-OV-3 ovarian; 71% in the assay with IGROV1 ovarian. Further, the growth with OVCAR-3 ovarian was 86%; with HS 578T breast, 62.9%; in the assay on NCI/ADR-RES ovarian, 80.4%; with T-47D breast, 45.9%; with BT-549 breast it was 88.6%; in the assay on SW-620 colon, 89.1%. The growth is 49.4% in the assay with MCF7 breast, 66.2% with HCT-116 colon, 61.3% in the assay with HCC-2998 colon and 83.8% in the assay on KM12 colon.
Turning to `C=C(C)[C@@H]1CC[C@]2(C(=O)Nc3ccccn3)CC[C@]3(C)[C@H](CC[C@@H]4[C@@]5(C)CCCNC(C)(C)[C@@H]5CC[C@]43C)[C@@H]12`, the growth was -29.5% (active) in the assay with SR leukemia; -46% (active) in the assay on RPMI-8226 leukemia; 70.7% with OVCAR-5 ovarian; 8.81% (active) with OVCAR-4 ovarian; 32.2% with SK-OV-3 ovarian; 35.4% in the assay on IGROV1 ovarian. Further, the growth is 20.9% with OVCAR-3 ovarian; 26.9% with HS 578T breast; 61% with NCI/ADR-RES ovarian; 25.9% with T-47D breast; 25.7% in the assay on BT-549 breast; -31.7% (active) in the assay on SW-620 colon. In addition, the growth is 8.22% (active) in the assay with MCF7 breast, -43.4% (active) with HCT-116 colon, 5.09% (active) in the assay on HCC-2998 colon and 10.6% in the assay with KM12 colon.

Source of the values: PubChem BioAssay (NCI).
